PubChem BioAssay (NCATS)
“And” between values parts separate entries of the source, which are not always exact repeats. Equal values may be shown once. Inconclusive results are not listed. A call without a number means that no potency is given here. The source holds several records for some structures; these can differ, active in one and inactive in another. The source made the active and inactive calls. Calls come from the whole dose curve; as a rule, active = well fitted cell-killing curve with a large enough effect; inconclusive = small, poorly fitted or top-dose-only effect, or effect the other way; inactive = flat fitted curve, though single readings scatter.

Assays:
Experiment in all cases: Primary qHTS to identify gynecologic anti-cancer compounds using libraries of approved drugs and bioactive compounds (AID 1345084); note: nearly all actives have a fitted effect of over 55% in size
C33A = conditions: Gynecologic cancer cell panel viability, ATPlite luminescence, 48 h; series mostly up to 57.5 µM
Method in brief: (§1)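 Measured: luminescence after ATPlite addition (15 min, RT). Exposure: 48 h, 37 C, 5% CO2.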

CAOV3 = conditions: Gynecologic cancer cell panel viability, ATPlite luminescence, 48 h; series mostly up to 57.5 µM
Method in brief: as §1

Es-2 = conditions: Gynecologic cancer cell panel viability, ATPlite luminescence, 48 h; series mostly up to 57.5 µM
Method in brief: as §1

HeLa = conditions: Gynecologic cancer cell panel viability, ATPlite luminescence, 48 h; series mostly up to 57.5 µM
Method in brief: as §1

OV90 = conditions: Gynecologic cancer cell panel viability, ATPlite luminescence, 48 h; series mostly up to 57.5 µM
Method in brief: as §1

CASKI = conditions: Gynecologic cancer cell panel viability, ATPlite luminescence, 48 h; series mostly up to 57.5 µM
Method in brief: as §1

Hek293T = conditions: Gynecologic cancer cell panel viability, ATPlite luminescence, 48 h, control line for the selectivity index; series mostly up to 57.5 µM
Method in brief: as §1

JEG-3 = conditions: Gynecologic cancer cell panel viability, ATPlite luminescence, 48 h; series mostly up to 57.5 µM
Method in brief: as §1

PA-1 = conditions: Gynecologic cancer cell panel viability, ATPlite luminescence, 48 h; series mostly up to 57.5 µM
Method in brief: as §1

SKOV3 = conditions: Gynecologic cancer cell panel viability, ATPlite luminescence, 48 h; series mostly up to 57.5 µM
Method in brief: as §1
Potency is the fitted concentration of half-maximal effect.

SMILES	Potency (C33A)	Potency (CAOV3)	Potency (Es-2)	Potency (HeLa)	Potency (OV90)	Potency (CASKI)	Potency (Hek293T)	Potency (JEG-3)	Potency (PA-1)	Potency (SKOV3)
CCN(CC)CCCC(C)Nc1c2ccc(Cl)cc2nc2ccc(OC)cc12 (centres undefined)	12.6 µM (active) and inactive	3.98 µM (active)	inactive	inactive	8.91 µM (active)					
C[C@H](NC(CCc1ccccc1)C(=O)O)C(=O)N1CCC[C@H]1C(=O)O (some centres undefined)	inactive	inactive		inactive	inactive	inactive	inactive	inactive	inactive	inactive
CC(CN(C)C)CN1c2ccccc2CCc2ccccc21 (centres undefined)	inactive	inactive	inactive	inactive			inactive	inactive	inactive	inactive
C[C@H]1O[C@@H](n2cc(F)c(=O)[nH]c2=O)[C@H](O)[C@@H]1O	inactive		inactive	inactive	inactive	inactive	inactive	inactive	inactive	inactive
O=C(O)[C@H](O)c1ccccc1	inactive		inactive	inactive	inactive	inactive	inactive	inactive	inactive	inactive
Cc1cccc(Nc2cc(Cl)nc(SCC(=O)O)n2)c1C	inactive		inactive	inactive	inactive	inactive	inactive	inactive	inactive	inactive
Oc1cccc(O)c1	inactive		inactive	inactive	inactive	inactive	inactive	inactive	inactive	inactive
Cc1cc(CC(=O)O)n(C)c1C(=O)c1ccc(Cl)cc1	inactive		inactive	inactive	inactive	inactive	inactive	inactive	inactive	inactive
CC1=C(C/C=C(\C)CCC[C@H](C)CCC[C@H](C)CCCC(C)C)C(=O)c2ccccc2C1=O	inactive		inactive	inactive	inactive	inactive	inactive	inactive	inactive	inactive
C[C@]12CC[C@@H]3c4ccc(O)cc4CC[C@H]3[C@@H]1CCC2=O	inactive		inactive	28.2 µM (active)	inactive	inactive	inactive	inactive	inactive	inactive
O=C1O[C@H](CO)[C@@H](O)[C@H](O)[C@H]1O	inactive		inactive	inactive	inactive	inactive	inactive	inactive	inactive	inactive
CCn1cc(C(=O)O)c(=O)c2cnc(N3CCNCC3)nc21	inactive		inactive	inactive	inactive	inactive	inactive	inactive	inactive	inactive
Oc1cn2c(n1)Nc1ccc(Cl)c(Cl)c1C2	inactive	inactive	inactive		inactive	inactive		inactive	0.355 µM (active)	inactive
Cc1cc(N)c2ccccc2[n+]1CCCCCCCCCC[n+]1c(C)cc(N)c2ccccc21	inactive	14.1 µM (active)	inactive	inactive				inactive	22.4 µM (active)	
COC(=O)C1=C(C)NC(C)=C(C(=O)OC)C1c1ccccc1[N+](=O)[O-]	inactive	inactive	inactive		inactive	inactive	inactive	inactive	inactive	inactive
O=C(O)c1ccccc1-c1ccc(C(F)(F)F)cc1	inactive		inactive	inactive	inactive	inactive	inactive	inactive	inactive	inactive
O=c1cc(CO)occ1O	inactive		inactive	inactive	inactive	inactive	inactive	inactive	inactive	inactive
C[C@@H]1CCN(C(=O)[C@H](CCCN=C(N)N)NS(=O)(=O)c2cccc3c2NC[C@H](C)C3)[C@@H](C(=O)O)C1	inactive		inactive	inactive	inactive	inactive	inactive	inactive	inactive	inactive
O=C1NC(=O)[C@@]2(CCOc3ccc(F)cc32)N1	inactive		inactive	inactive	inactive	inactive	inactive	inactive	inactive	inactive

SMILES	Potency (C33A)	Potency (CAOV3)	Potency (Es-2)	Potency (HeLa)	Potency (OV90)	Potency (CASKI)	Potency (Hek293T)	Potency (JEG-3)	Potency (PA-1)	Potency (SKOV3)
CCCCCCCCCCCCCCCC(=O)NCCO	inactive		inactive	inactive	inactive	inactive	inactive	inactive	inactive	
Nc1cc(=O)[nH]c(N)n1	inactive	inactive	inactive	inactive	inactive		inactive	inactive		inactive
CC(C)(O)c1ccccc1CC[C@@H](SCC1(CC(=O)O)CC1)c1cccc(/C=C/c2ccc3ccc(Cl)cc3n2)c1	inactive		inactive	inactive	inactive	inactive	inactive	inactive	inactive	inactive and 35.5 µM (active)
CC1(C)CO[C@@H](CC(=O)O)CN1	inactive	inactive	inactive	inactive	inactive	inactive		inactive	inactive	inactive
NC(=O)NC(=O)Cc1ccccc1	inactive		inactive	inactive	inactive	inactive	inactive	inactive	inactive	inactive
N[C@H](C(=O)O)c1ccc(O)cc1	inactive		inactive	inactive	inactive	inactive	inactive	inactive	inactive	inactive
CCN(CC)CCNC(=O)c1c(C)[nH]c(/C=C2\C(=O)Nc3ccc(F)cc32)c1C	inactive	25.1 µM (active)			10 µM (active)		inactive	inactive	10 µM (active)	8.91 µM (active)
CN(C)CCCO[C@@H]1[C@H]2OC(C)(C)O[C@H]2O[C@@H]1C(O)CO (some centres undefined)	inactive	inactive	inactive	inactive	inactive	inactive		inactive	inactive	inactive
NS(=O)(=O)c1cc2c(cc1Cl)NC(CSCc1ccccc1)=NS2(=O)=O	inactive		inactive	inactive	inactive	inactive	inactive	inactive	inactive	inactive
CCCCOC(=O)c1ccc(O)cc1	inactive		inactive	inactive	inactive	inactive	inactive	inactive	inactive	inactive
OCCN1CCN(CCCN2c3ccccc3Sc3ccc(Cl)cc32)CC1	20 µM (active)	25.1 µM (active)		inactive	15.8 µM (active)	25.1 µM (active)				28.2 µM (active)
O=C(CCCN1CCN(c2ccccn2)CC1)c1ccc(F)cc1	inactive		inactive	inactive	inactive	inactive	inactive	inactive	inactive	inactive
CN1CCOC(c2ccccc2)c2ccccc2C1 (centres undefined)	inactive		inactive	inactive	inactive	inactive	inactive	inactive	inactive	inactive
COc1ccc2c(c1)C(=O)N(CCc1ccc(S(=O)(=O)NC(=O)NC3CCCCC3)cc1)C(=O)C2(C)C	inactive		inactive	inactive	inactive	inactive	inactive	inactive	inactive	inactive
CC(=O)O[C@@]12CO[C@@H]1C[C@H](O)[C@@]1(C)C(=O)[C@H](O)C3=C(C)[C@@H](OC(=O)[C@H](O)[C@@H](NC(=O)OC(C)(C)C)c4ccccc4)C[C@@](O)([C@@H](OC(=O)c4ccccc4)[C@H]21)C3(C)C	inactive	inactive			inactive	inactive	inactive	inactive		
CC[N+](CC)(CC)CCOc1ccc(/C=C/c2ccccc2)cc1	14.1 µM (active)	10 µM (active)			17.8 µM (active)			31.6 µM (active)	2.51 µM (active)	10 µM (active)
CN(C)CCC=C1c2ccccc2CCc2ccccc21	inactive	inactive	inactive	inactive		inactive		inactive	inactive	inactive
COc1ccc2cc1Oc1ccc(cc1)C[C@H]1c3c(cc4c(c3Oc3cc5c(cc3OC)CCN(C)[C@@H]5C2)OCO4)CCN1C	inactive		inactive	inactive	10 µM (active) and inactive	inactive	inactive	inactive	28.2 µM (active)	
